Results on 4 compounds are retold here after PubChem BioAssay (Tox21).

Assay [1] is described as follows: qHTS RealTime-Glo MT Cell Viability Assay in HEK293 cells - 16 hour (AID 1224872). Further: top concentration of the series differs between compounds; on the % scale 0 is the no-effect control and ±100 the full control effect; nearly all actives have a fitted effect of over 50% in size. The method, boiled down: (§1)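 Cells + reagent dispensed (600 cells/well, HEK293) → 5 h at 37 C/5% CO2 → 23 nL compound in DMSO pinned → 40 h at 37 C → luminescence read at 0, 8, 16, 24, 32, 40 h.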
Background: Quantitative high-throughput screening tests each substance at several concentrations.

A short description of assay [2]: qHTS RealTime-Glo MT Cell Viability Assay in HepG2 cells - 8 hour (AID 1224873). Further: on the % scale 0 is the no-effect control and ±100 the full control effect; nearly all actives have a fitted effect of over 55% in size. The essentials: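 HepG2 cells (600/well) mixed with RealTime-Glo MT reagent, settled 5 h at 37 C/5% CO2 before compound addition. Nonlytic NanoLuc luminescence from viable-cell prosubstrate reduction read repeatedly during 40 h treatment at 37 C.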
Assay [3] in a line: qHTS RealTime-Glo MT Cell Viability Assay in HEK293 cells - 40 hour (AID 1224874). Further: nearly all actives have a fitted effect of over 50% in size. Further: potency means the concentration at half of the fitted maximal effect. On max response: on the % scale 0 is the no-effect control and ±100 the full control effect. The settings on record: RealTime-Glo luminescence; max response: stronger effect = lower value. The method, boiled down:
(§2)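 Viable HEK293 cells reduce a cell-permeant prosubstrate; the product diffuses out and is consumed by NanoLuc in the medium to give light. Compounds went in after a 5 h incubation and plates were read over the treatment course.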

Assay [4] can be described thus: A CellTox Green Cytotoxicity Assay to monitor cytotoxicity in HEK293 cells - 24 hour (AID 1224875). Further: nearly all actives have a fitted effect of over 45% in size. Further: potency means the concentration at half of the fitted maximal effect. The method, boiled down: (§3)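 Fluorescence intensity, read at 0, 8, 16, 24, 32 and 40 h of compound treatment, reflected dye binding to DNA of dead HEK293 cells; compounds (23 nL, DMSO) were added 5 h after plating cells with reagent.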
The nature of assay [5]: A CellTox Green Cytotoxicity Assay to monitor cytotoxicity in HepG2 cells - 16 hour (AID 1224876). Further: nearly all actives have a fitted effect of over 45% in size. Further: potency means the concentration at half of the fitted maximal effect. The method, boiled down: (§4)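 Using 1536-well format, dye-containing HepG2 suspension was seeded, allowed 5 h at 37 C/5% CO2, dosed by pintool with compounds, positive and negative controls, and imaged for fluorescence across 40 h.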
Assay [6] is described as follows: qHTS RealTime-Glo MT Cell Viability Assay in HepG2 cells - 32 hour (AID 1224877). Further: on the % scale 0 is the no-effect control and ±100 the full control effect; nearly all actives have a fitted effect of over 55% in size. The essentials: (§5)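 Real-time, nonlytic viability: 600 HepG2 cells/well mixed with NanoLuc enzyme plus prosubstrate; 5 h settle, compound (DMSO) added by pintool; luminescence monitored over 40 h at 37 C.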
Assay [7] in a line: A CellTox Green Cytotoxicity Assay to monitor cytotoxicity in HepG2 cells - 24 hour (AID 1224878). Further: nearly all actives have a fitted effect of over 45% in size. Further: potency means the concentration at half of the fitted maximal effect. On Cytotoxicity: on the % scale 0 is the no-effect control and ±100 the full control effect. The essentials:
as §4

A short description of assay [8]: A CellTox Green Cytotoxicity Assay to monitor cytotoxicity in HepG2 cells - 40 hour (AID 1224879). Further: nearly all actives have a fitted effect of over 40% in size. Further: potency means the concentration at half of the fitted maximal effect. The essentials: as §4
Assay [9] in a line: qHTS RealTime-Glo MT Cell Viability Assay in HEK293 cells - 0 hour (AID 1224880). Further: top concentration of the series differs between compounds; on the % scale 0 is the no-effect control and ±100 the full control effect; nearly all actives have a fitted effect of over 45% in size. The method, boiled down: as §2
Assay [10] in a line: A CellTox Green Cytotoxicity Assay to monitor cytotoxicity in HEK293 cells - 32 hour (AID 1224881). Further: nearly all actives have a fitted effect of over 40% in size. Further: potency means the concentration at half of the fitted maximal effect. The essentials: as §3
The nature of assay [11]: A CellTox Green Cytotoxicity Assay to monitor cytotoxicity in HEK293 cells - 8 hour (AID 1224884). Further: nearly all actives have a fitted effect of over 35% in size. Further: potency means the concentration at half of the fitted maximal effect. The essentials: as §3
A short description of assay [12]: qHTS RealTime-Glo MT Cell Viability Assay in HepG2 cells - 16 hour (AID 1224885). Further: on the % scale 0 is the no-effect control and ±100 the full control effect; nearly all actives have a fitted effect of over 50% in size. The essentials: as §5
Assay [13] is described as follows: qHTS RealTime-Glo MT Cell Viability Assay in HEK293 cells - 24 hour (AID 1224886). Further: top concentration of the series differs between compounds; on the % scale 0 is the no-effect control and ±100 the full control effect; nearly all actives have a fitted effect of over 50% in size. The method, boiled down:
as §1

Assay [14] can be described thus: qHTS RealTime-Glo MT Cell Viability Assay in HEK293 cells - 8 hour (AID 1224887). The method, boiled down:
as §2

Assay [15] can be described thus: A CellTox Green Cytotoxicity Assay to monitor cytotoxicity in HEK293 cells - 16 hour (AID 1224888). Further: nearly all actives have a fitted effect of over 35% in size. Further: potency means the concentration at half of the fitted maximal effect. The essentials: as §3
A short description of assay [16]: qHTS RealTime-Glo MT Cell Viability Assay in HepG2 cells - 0 hour (AID 1224889). The essentials:
as §5

Assay [17] in a line: A CellTox Green Cytotoxicity Assay to monitor cytotoxicity in HepG2 cells - 8 hour (AID 1224890). Further: nearly all actives have a fitted effect of over 45% in size. Further: potency means the concentration at half of the fitted maximal effect. The essentials:
as §4

Assay [18] is described as follows: qHTS assay to identify small molecule antagonists of the estrogen receptor alpha (ER-alpha) signaling pathway using the BG1 cell line in the presence of 0.1 nM 17-beta-estradiol - cell viability counter screen (AID 1259241). Further: on the % scale 0 is the no-effect control and ±100 the full control effect; nearly all actives have a fitted effect of over 40% in size. The method, boiled down: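 Estradiol-stimulated (0.1 nM) VM7Luc4E2 cells exposed to compounds 22 hr; viability measured by fluorescence of cleaved CellTiter-Fluor substrate after 30 min.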

A short description of assay [19]: A CellTox Green Cytotoxicity Assay to monitor cytotoxicity in HepG2 cells - 32 hour (AID 1224883). The essentials: as §4

“And” between values parts separate entries of the source, which are not always exact repeats. Equal values may be shown once. Results filed as inconclusive are left out. Where a structure was tested more than once in an assay, its records may differ in their call. The source made the active and inactive calls. The call rests on the fitted dose curve; in most records, active means well fitted curve in the direction sought with a large enough effect in the repeat runs; inconclusive means weak or mixed curves; inactive means no such curve, though single readings can be large; an effect the other way counts as inactive or inconclusive.

On to `CC(C)OB(OC(C)C)OC(C)C`, for which the Potency entry in assay [1], in assay [2], in [4], in [5], in [6] and in [7] was “inactive” throughout. Also, the Potency result in assay [8], in [9], in assay [10], in assay [11], in [12] and in assay [13] was “inactive” throughout. For the same compound, the Potency result in assay [14], in [15], in assay [16], in assay [17] and in [18] was “inactive” in each case. The max response in [3] is -5.59% (inactive) and -12.5% (inactive).
On to `Nc1ccccc1N`, for which the Potency entry in assay [2], in assay [6], in [12], in assay [13] and in assay [16] was “inactive” throughout. In addition, the max response in assay [3] was -5.16% (inactive). Further, the Potency in assay [4] is 50.1 µM (active); in assay [5], 56.2 µM (active) and inactive; in assay [7], 56.2 µM (active) and inactive; in [8] it was 28.2 µM (active); in [10] it was 50.1 µM (active); in assay [19], 50.1 µM (active). Besides, the Potency in [11] was 50.1 µM (active); in assay [15], 50.1 µM (active); in assay [17] it was 56.2 µM (active).
Turning to `O=C(/C=C/C=C/c1ccc2c(c1)OCO2)N1CCCCC1`, the Potency entry in assay [2], in assay [4], in assay [5], in [6], in [7] and in [9] was “inactive” each time. For the same compound, the Potency result in assay [10], in assay [11], in [12], in [14], in assay [15] and in [16] was “inactive” each time. Also, the Potency entry in assay [17] and in assay [18] was “inactive” in each case. In addition, in [3], the Potency was 55.1 µM (active).
As for `O=C(Nc1ccc(Cl)cc1)Nc1ccc(Cl)c(Cl)c1`, the Potency entry in assay [2], in assay [4], in assay [5], in assay [6], in assay [7] and in [9] was “inactive” each time. For the same compound, the Potency entry in [10], in [11], in [12], in [14], in assay [15] and in [16] was “inactive” throughout. Besides, the Potency result in assay [17] and in [18] was “inactive” in each case. Besides, in assay [3], the Potency is 4.34 µM (active) and 3.89 µM (active) and 3.01 µM (active).
